{"source": "PubChem BioAssay AID651871", "about": "(Sanford-Burnham Center for Chemical Genomics, 2012)", "note": "Several values for one entry are separate records, joined by “and”; a condition that tells them apart may be missing. Equal entries are not always repeated.", "data": [{"tested_on": "H9c2", "assay": "cardiomyocyte survival under oxidative or metabolic stress – cell-based, panel, H9c2 and HL-1, ATP luminescence, set 2, SAR follow-up (AID 651871);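 note: cells exposed to stressor for 2 h before ATP readout; reference of the scale not given here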", "details": "H9c2/HL-1 cardiomyocytes, 2-deoxyglucose stress, with 2-deoxyglucose; run 6, at 79 µM (top of the series)", "values": [{"smiles": "COc1ccc2nc(-c3cc(OC)c(OC)c(OC)c3)cc(C(=O)NCC(=O)Nc3ccc(C(C)=O)cc3)c2c1", "activity (protection/inhibition)": "91.5%"}, {"smiles": "CCOC(=O)c1cccc(NC(=O)CNC(=O)c2cc(-c3cc(OC)c(OC)c(OC)c3)nc3ccccc23)c1", "activity (protection/inhibition)": "73.8%"}, {"smiles": "COc1ccc2c(c1OC)C(=O)N1c3ccccc3C(=O)N(Cc3cccc(Cl)c3Cl)C21", "note": "(stereo not drawn)", "activity (protection/inhibition)": "104% and 66.4% and -6.1%"}]}]}
